This test has as its system A673/TR/shEF. As to the kind of experiment: cell viability (LOESS-normalised, relative to median of negative controls) (log2 ratio); higher = more viable cells (less compound effect), active = hit call of the paper (over 3 MAD below the median). The following applies: treatment time: 72 h. The gist of the method: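 Doxycycline, present or absent from 24 h before compounds, was used to induce EWS-FLI1 shRNA knockdown in A673/TR/shEF Ewing sarcoma cells at 1,500 per well in 384-well plates. Cells then received library compounds at two or more concentrations, or DMSO controls, for three days. Viability was measured by CellTiter-Glo luminescence on an Envision reader, and per-plate LOESS correction, division by the negative-control median and log2 transformation followed.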

Where [1] appears, read: 0.25 µM, library screen: screen1, EWS-FLI1 expression: high (no doxycycline).
[2] abbreviates: 0.25 µM, library screen: screen1, EWS-FLI1 expression: low (doxycycline-induced shRNA knockdown).
Where [3] appears, read: 2.5 µM, library screen: screen1, EWS-FLI1 expression: high (no doxycycline).
[4] abbreviates: 2.5 µM, library screen: screen1, EWS-FLI1 expression: low (doxycycline-induced shRNA knockdown).
The mark [5] stands for this setting: 0.25 µM, library screen: screen2, EWS-FLI1 expression: high (no doxycycline).
The mark [6] stands for this setting: 0.25 µM, library screen: screen2, EWS-FLI1 expression: low (doxycycline-induced shRNA knockdown).
Setting [7] is: 2.5 µM, library screen: screen2, EWS-FLI1 expression: high (no doxycycline).
[8] abbreviates: 2.5 µM, library screen: screen2, EWS-FLI1 expression: low (doxycycline-induced shRNA knockdown).
Where [9] appears, read: 0.103 µM, library screen: screen3, EWS-FLI1 expression: high (no doxycycline).
The mark [10] stands for this setting: 0.103 µM, library screen: screen3, EWS-FLI1 expression: low (doxycycline-induced shRNA knockdown).
Setting [11] is: 0.308 µM, library screen: screen3, EWS-FLI1 expression: high (no doxycycline).
[12] abbreviates: 0.308 µM, library screen: screen3, EWS-FLI1 expression: low (doxycycline-induced shRNA knockdown).
Setting [13] is: 0.926 µM, library screen: screen3, EWS-FLI1 expression: high (no doxycycline).
The mark [14] stands for this setting: 0.926 µM, library screen: screen3, EWS-FLI1 expression: low (doxycycline-induced shRNA knockdown).
Setting [15] is: 2.8 µM, library screen: screen3, EWS-FLI1 expression: high (no doxycycline).
Setting [16] is: 2.8 µM, library screen: screen3, EWS-FLI1 expression: low (doxycycline-induced shRNA knockdown).
[17] abbreviates: 8.3 µM, library screen: screen3, EWS-FLI1 expression: high (no doxycycline).
Where [18] appears, read: 8.3 µM, library screen: screen3, EWS-FLI1 expression: low (doxycycline-induced shRNA knockdown).
Setting [19] is: 25 µM, library screen: screen3, EWS-FLI1 expression: high (no doxycycline).
Setting [20] is: 25 µM, library screen: screen3, EWS-FLI1 expression: low (doxycycline-induced shRNA knockdown).

The whole screen tested about 3,200 compounds, of which about 300 (9.4%) showed activity. This excerpt belongs to a sample that is enriched for actives.

`COC(=O)C(O)[C@H]1C(C)(C)[C@@H](OC(C)=O)[C@@H]2CC3=C4CC(=O)O[C@@H](c5ccoc5)[C@]4(C)CCC3[C@@]1(C)C2=O` (stereo partly drawn): the “cell viability (log2)” value is, setting by setting: under setting [1], 0.11 (inactive); under setting [2], 0.119 (inactive); under setting [3], 0.15 (inactive); under setting [4], 0.0885 (inactive).

For the compound `CC(=O)O[C@H]1CC[C@@]2(C)C(=CC[C@H]3[C@@H]4CC[C@H]([C@H](C)CCCC(C)C)[C@@]4(C)CC[C@@H]32)C1`, the “cell viability (log2)” value is, setting by setting: under setting [1], 0.0694 (inactive); under setting [2], 0.0487 (inactive); under setting [3], 0.14 (inactive); under setting [4], 0.0189 (inactive).

Consider `O=C(O)C1CC(C2CCCCN2)CN2CCCCC12` (stereo not drawn), for which the “cell viability (log2)” value under setting [1] was 0.039 (inactive), the “cell viability (log2)” value under setting [2] was 0.0346 (inactive), the “cell viability (log2)” value under setting [3] was 0.146 (inactive) and the “cell viability (log2)” value under setting [4] is 0.0208 (inactive).

As for `CC(N)=NCCC[C@H](N)C(=O)O`, the “cell viability (log2)” value was 0.0627 (inactive) under setting [5], 0.0753 (inactive) under setting [6], -0.0275 (inactive) under setting [7] and 0.0731 (inactive) under setting [8].

Regarding `COc1ccccc1CNC(=O)CN(c1ccc(Cl)cc1)S(C)(=O)=O`, the “cell viability (log2)” value reads like this: under setting [1], -0.0129 (inactive); under setting [2], 0.0689 (inactive); under setting [3], 0.0751 (inactive); under setting [4], 0.0379 (inactive).

For `C=C1CCC(C2CC(=O)OC2=O)C(=O)CCC2C1CC2(C)C` (stereo not drawn), the “cell viability (log2)” value is 0.1 (inactive) under setting [1], 0.128 (inactive) under setting [2], 0.0855 (inactive) under setting [3] and 0.0593 (inactive) under setting [4].

Regarding `Cc1nnc(SCC(=O)N2c3ccccc3-c3c(ssc3=S)C2(C)C)s1`, the “cell viability (log2)” value was 0.0582 (inactive) under setting [1], 0.0648 (inactive) under setting [2], 0.115 (inactive) under setting [3] and 0.255 (inactive) under setting [4].

For the compound `CC(C)=CCC/C(C)=C/C=C/C(C)=C/C=C/C(C)=C/C=C/C=C(C)/C=C/C=C(C)/C=C/C=C(\C)CCC=C(C)C`, the “cell viability (log2)” value was 0.149 (inactive) under setting [1], 0.105 (inactive) under setting [2], 0.156 (inactive) under setting [3] and 0.123 (inactive) under setting [4].

With `CC(=O)O[C@@H]1CC2C(C)(C)C=CC(=O)[C@]2(C)C2CC[C@@]3(C)[C@H](c4ccoc4)OC(=O)C4OC43[C@@]21C` (stereo partly drawn), the “cell viability (log2)” value is, setting by setting: under setting [1], 0.059 (inactive); under setting [2], 0.0804 (inactive); under setting [3], 0.118 (inactive); under setting [4], 0.149 (inactive).

With `NC1(C(=O)O)CCCC1`, the “cell viability (log2)” value by setting is: under setting [1], 0.102 (inactive); under setting [2], 0.137 (inactive); under setting [3], 0.134 (inactive); under setting [4], 0.192 (inactive).

As to `NC1(C(=O)O)CC1`, the “cell viability (log2)” value was 0.064 (inactive) under setting [1]; 0.0956 (inactive) under setting [2]; -0.141 (active) under setting [5]; -0.0707 (active) under setting [6]; 0.122 (inactive) under setting [3]; 0.0925 (inactive) under setting [4]. Further, the “cell viability (log2)” value is 0.123 (inactive) under setting [7] and 0.0434 (inactive) under setting [8].

With `NC1(C(=O)O)CCCCC1`, the “cell viability (log2)” value was 0.0492 (inactive) under setting [5], 0.114 (inactive) under setting [6], -0.0212 (inactive) under setting [7] and 0.0608 (inactive) under setting [8].

Consider `CN(C)C(=O)/C(=C\c1cccc(Br)c1)NC(=O)c1ccccc1`, for which the “cell viability (log2)” value under setting [1] was 0.0622 (inactive), the “cell viability (log2)” value under setting [2] is 0.0915 (inactive), the “cell viability (log2)” value under setting [3] is 0.179 (inactive) and the “cell viability (log2)” value under setting [4] is 0.181 (inactive).

As for `O=C(O)c1cc2c(Cl)cc(Cl)cc2[nH]1`, the “cell viability (log2)” value by setting is: under setting [1], 0.105 (inactive); under setting [2], 0.0244 (inactive); under setting [3], 0.0763 (inactive); under setting [4], 0.0336 (inactive).

Turning to `NCC1OC(OC2C(N)CC(N)C(OC3OC(CO)C(O)C(N)C3O)C2O)C(N)C(O)C1O` (stereo not drawn), the “cell viability (log2)” value under setting [1] was 0.0483 (inactive), the “cell viability (log2)” value under setting [2] was 0.0336 (inactive), the “cell viability (log2)” value under setting [3] was 0.164 (inactive) and the “cell viability (log2)” value under setting [4] is 0.0237 (inactive).

Consider `C[S+]([O-])c1ccc(-c2nc(-c3ccc(F)cc3)c(-c3ccncc3)[nH]2)cc1` (stereo not drawn), for which the “cell viability (log2)” value was 0.29 (0.025 µM, library screen: screen1, EWS-FLI1 expression: high (no doxycycline)); 0.136 (inactive) (0.025 µM, library screen: screen1, EWS-FLI1 expression: low (doxycycline-induced shRNA knockdown)); 0.263 (inactive) under setting [1]; 0.121 (inactive) under setting [2]; -0.235 (active) under setting [3]; 0.238 (inactive) under setting [4]. Moreover, the “cell viability (log2)” value by setting is: (25 µM, library screen: screen1, EWS-FLI1 expression: high (no doxycycline)) -0.108 (active); (25 µM, library screen: screen1, EWS-FLI1 expression: low (doxycycline-induced shRNA knockdown)) 0.274 (inactive).

Consider `COc1cc([S+](C)[O-])ccc1-c1nc2ncccc2[nH]1` (stereo not drawn), for which the “cell viability (log2)” value runs as follows: under setting [1], 0.101 (inactive); under setting [2], 0.00949 (inactive); under setting [3], 0.131 (inactive); under setting [4], 0.0599 (inactive).

As to `C/C1=C\CC(C)(C)/C=C\CC2(C)OC2CC1` (stereo not drawn), the “cell viability (log2)” value is, setting by setting: under setting [1], 0.0693 (inactive); under setting [2], 0.00465 (inactive); under setting [3], 0.118 (inactive); under setting [4], 0.162 (inactive).

In the case of `CC(C)CCC[C@@H](C)[C@H]1CC[C@H]2C3=CC[C@H]4C[C@@H](O)CC[C@]4(C)[C@H]3CC[C@]12C`, the “cell viability (log2)” value runs as follows: under setting [1], -0.0717 (inactive); under setting [2], -0.021 (inactive); under setting [3], 0.0758 (inactive); under setting [4], 0.0695 (inactive).

In the case of `C[C@H]1COC2=C1C(=O)C(=O)c1c2ccc2c1CCCC2(C)C`, the “cell viability (log2)” value by setting is: under setting [9], 0.0338 (inactive); under setting [10], 0.0754 (inactive); under setting [11], 0.0526 (inactive); under setting [12], 0.0683 (inactive); under setting [13], 0.0196 (inactive); under setting [14], 0.0264 (inactive). In addition, the “cell viability (log2)” value is -0.0315 (inactive) under setting [15]; -0.0274 (inactive) under setting [16]; 0.0932 (inactive) under setting [17]; -0.035 (inactive) under setting [18]; -0.196 (active) under setting [19]; -0.308 (active) under setting [20].

As to `CCN1CCC[C@H]1CNC(=O)c1c(OC)ccc(I)c1O`, the “cell viability (log2)” value was 0.251 (inactive) under setting [5], 0.174 (inactive) under setting [6], 0.0364 (inactive) under setting [7] and 0.15 (inactive) under setting [8].

In the case of `Cc1ccsc1C=C1SC(=S)N(CC(=O)O)C1=O`, the “cell viability (log2)” value was 0.0973 (inactive) under setting [1], 0.0799 (inactive) under setting [2], 0.133 (inactive) under setting [3] and 0.152 (inactive) under setting [4].

In the case of `C=CCN1C(=O)/C(=C2\SC(=S)N(c3c(C)n(C)n(-c4ccccc4)c3=O)C2=O)c2ccccc21`, the “cell viability (log2)” value runs as follows: under setting [1], -0.0187 (inactive); under setting [2], -0.00404 (inactive); under setting [3], 0.0713 (inactive); under setting [4], -0.0309 (inactive).

Regarding `OCC(O)C1NCC(O)C1O` (stereo not drawn), the “cell viability (log2)” value by setting is: under setting [5], 0.0417 (inactive); under setting [6], 0.103 (inactive); under setting [7], 0.000766 (inactive); under setting [8], 0.0189 (inactive).

For `Cc1cc(N)c2ccccc2[n+]1CCCCCCCCCC[n+]1c(C)cc(N)c2ccccc21`, the “cell viability (log2)” value is, setting by setting: under setting [1], 0.139 (inactive); under setting [2], 0.0436 (inactive); under setting [5], 0.122 (inactive); under setting [6], 0.0489 (inactive); under setting [3], -1.46 (active); under setting [4], -0.54 (active). For the same compound, the “cell viability (log2)” value runs as follows: under setting [7], -0.865 (active); under setting [8], -0.463 (active).

Turning to `CC[C@H]1C(=O)OC[C@@H]1Cc1cccn1C`, the “cell viability (log2)” value runs as follows: under setting [1], 0.154 (inactive); under setting [2], 0.0128 (inactive); under setting [3], 0.143 (inactive); under setting [4], 0.0953 (inactive).

Consider `CC12CCCC(O)(C1)C1CC(C)(C)C1CC2` (stereo not drawn), for which the “cell viability (log2)” value is, setting by setting: under setting [1], 0.066 (inactive); under setting [2], -0.02 (inactive); under setting [3], 0.0972 (inactive); under setting [4], 0.0732 (inactive).

Turning to `Oc1ccc([C@H]2Oc3cc(O)cc(O)c3C[C@H]2O)cc1`, the “cell viability (log2)” value is 0.0303 (inactive) under setting [1], -0.000667 (inactive) under setting [2], 0.0839 (inactive) under setting [3] and -0.00856 (inactive) under setting [4].

Take `Oc1ccc([C@@H]2Oc3ccc(O)cc3[C@@H]3CCC[C@@H]32)cc1`: the “cell viability (log2)” value runs as follows: under setting [9], -0.0128 (inactive); under setting [10], 0.0648 (inactive); under setting [11], -0.0264 (inactive); under setting [12], -0.0313 (inactive); under setting [13], -0.0384 (inactive); under setting [14], 0.0122 (inactive). Also, the “cell viability (log2)” value runs as follows: under setting [15], -0.0259 (inactive); under setting [16], 0.00446 (inactive); under setting [17], -0.0456 (inactive); under setting [18], 0.0022 (inactive); under setting [19], -0.181 (active); under setting [20], -0.0464 (inactive).

For the compound `Oc1ccc2c(c1)OC[C@H]1c3cc4c(cc3O[C@@H]21)OCO4`, the “cell viability (log2)” value reads like this: under setting [1], 0.0543 (inactive); under setting [2], -0.104 (inactive); under setting [3], 0.119 (inactive); under setting [4], 0.0894 (inactive).

The values above are taken from the supplement of paper PMC6089552.
